High-throughput results (PubChem)
MK inhibit – S. pneumoniae mevalonate kinase inhibition | 0.48% of 65,000 active | purified MK, PK/LDH-coupled NADH absorbance 340 nm | inhibition, % at 10 µM;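 active = ranked among the strongest by inhibition in the single 10 µM screen, a fixed top-ranked set picked for dose follow-up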
A340 absorber – compound absorbs light at 340 nm; compound absorbance at 340 nm, fold over control; AID 708; 65,000 tested, under 10 active; fold change at 10 µM;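 active = at 10 µM dose, initial 340 nm absorbance at least 2 fold that of control wells; inactive = change under 2 fold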;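 note: initial absorbance extrapolated from kinetic A340 decline of NADH oxidation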
NADH enzymes – blocks coupling enzymes of NAD/NADH assays; coupled PK/LDH NADH assays, four targets; IC50, µM (top dose mostly 10 µM), without a hit: at the top dose inhibition; 0.02% of 65,000 active;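 active = single-dose screening hits from any of four coupled enzyme assays that gave an IC50 when retested across doses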;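 note: the DPM-DC format reads NADH fluorescence rather than 340 nm absorbance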
Spn DPM-DC inh – S. pneumoniae DPM-DC inhibition; purified DPM-DC, PK/LDH coupled NADH fluorescence; calls only at 10 µM; 0.49% of 65,000 active; AID 556;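 active = the 320 compounds with the highest percent inhibition in the single-dose primary screen, excluding strongly autofluorescent ones, cut at about 32% in these data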;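 note: kinetic rate of NADH fluorescence loss reporting ADP formed by the decarboxylase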
Fluor 339 460 – intrinsic fluorescence of library compounds, ex339/em460 – biochemical, MLSMR library, data from DPM-DC assay, artefact control, profiling panel; AID 709; fluorescence fold increase at 10 µM; compound autofluorescence, ex339/em460 nm, NADH buffer; active compounds read high; 1 = no-compound wells, NADH background; 5.5% of 65,000 active;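 active = at 10 µM, mean starting fluorescence two-fold or more over control wells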;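 note: signal is the first read of a kinetic run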
Spn PMK inh – inhibitors of Streptococcus pneumoniae phosphomevalonate kinase | 0.49% of 65,000 active | AID 539 | purified PMK, PK/LDH-coupled NADH absorbance 340 nm | inhibition, % at 10 µM;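 active = top-ranked compounds by inhibition in the single 10 µM screen, taking a fixed number of the strongest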;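 note: 0% = full reaction with DMSO carrier and 100% = background rate without enzyme reaction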
* marks the source's active call; other numbers are inactive results; i = inactive; x = not tested or not shown; + = active, no number. A selection: hits, their analogues and other compounds. The true share with any hit is near 6.8%.

SMILES	MK inhibit	A340 absorber	NADH enzymes	Spn DPM-DC inh	Fluor 339 460	Spn PMK inh
N#Cc1nc(-c2ccc(OCc3ccccc3)cc2)oc1NCCN1CCOCC1	7	1.1	4%	x	3.9*	0
CCc1ccc2[nH]c(=O)c(CN(Cc3ccco3)S(=O)(=O)c3ccc4c(c3)OCCO4)cc2c1	8	1	11%	i	1.4	18
Cc1cc(C(=O)Nc2sc(C)c(-c3ccc(F)cc3)c2C(N)=O)no1	2	1	6%	i	2.3*	8
Cc1csc(NC(=O)C2CCCN(S(=O)(=O)c3ccc(Br)s3)C2)n1 (stereo not drawn)	3	1	6%	i	1.1	15
CCCc1[nH]nc2c1C(c1ccc(OC)c(Cn3nnc4ccccc43)c1)C(C#N)=C(N)O2 (stereo not drawn)	51*	0.98	22%	i	1.1	10
O=C(NC1CC1)c1ccc(S(=O)(=O)NC2CCCCCC2)cc1	0	1	2%	i	1.1	5
Cc1cccc(N(C)C(=O)c2cc3cc4ccc(C)cc4nc3o2)c1	4	1.1	3%	i	1.4	9
CN(C)c1oc(-c2ccccc2Cl)nc1C#N	5	1.1	3%	i	2.7*	11
CC(C)C(=O)Nc1ccc2c(c1)C(=O)N(CCC(=O)O)C2=O	0	1	2%	x	2.3*	4
O=C(NCCn1ccc2ccccc21)c1ccc(S(=O)(=O)N2CCOCC2)cc1	5	1	6%	i	1.1	14
COc1ccccc1-c1c(C)nn2c(C)cc(C)nc12	9	1	5%	i	1.1	7
CCOc1ccc(-c2nc(C#N)c(N3CCOCC3)o2)cc1	12	1.1	7%	x	2.2*	2
CCOc1ccc(OCC)c(NC(=O)CN2CCN(c3cccc(C)c3C)CC2)c1	62*	1.1	21%	i	1.1	0
COc1cccc(CNc2nc3nc(C)c(Cl)c(C)n3n2)c1	3	1	3%	x	2.3*	9
COc1ccc(CCN(C(=O)c2ccc(F)cc2)C2=CC3CCC(C2)N3C)cc1OC (stereo not drawn)	3	0.99	4%	i	1.1	8
COCC(=O)Nc1nc2n(n1)C(c1ccc(OC)cc1)CC(c1ccc(OC)cc1)N2 (stereo not drawn)	6	1	4%	i	2	0
CC(C)CCOc1ccc(Cl)cc1CN1CCOCC1	0	0.99	2%	i	1.1	5
Cc1ccc(-c2cc(C(F)(F)F)n3ncc(C(=O)NCc4ccco4)c3n2)cc1	8	1.1	18%	+	1.8	9
COC(=O)c1[nH]c2ccc(C)cc2c1NC(=O)C(C)N1CCN(C2CCCCC2)CC1 (stereo not drawn)	7	1.1	8%	x	3.5*	8
CCCCn1c(SCC(=O)Nc2ccc(OC)cc2)nc2ccc(N3CCOCC3)cc2c1=O	7	0.98	7%	i	2.4*	4
COc1cc2[nH]c3c(N4CCN(c5ccccn5)CC4)ncnc3c2cc1OC	8	1.1	14%	x	3.7*	20
COc1ccccc1NC(=O)c1cc2ccc(O)cc2o/c1=N\O	0	1.1	3%	i	1.5	10
COCCCn1c(=N)c(C(N)=S)cc2c(=O)n3cccc(C)c3nc21	2	0.99	9%	i	1.9	19
COc1ccc2c(C)c(Cl)c(=O)oc2c1	6	1.1	4%	x	2.2*	1
CC(=O)c1cccc(NC(=O)c2nccnc2C(=O)O)c1	1	1.1	6%	i	1	16
O=C1NC2=C(C(=O)c3ccccc32)C(c2ccccc2)N1 (stereo not drawn)	7	0.98	5%	i	1.1	9
COc1cccc(C(=O)Nc2nnc(-c3ccc(Cl)cc3)o2)c1	0	1.1	5%	i	1.3	6
Cc1ccc2nc3c(cc(C(=O)NCc4cccnc4)c(=N)n3C(C)C)c(=O)n2c1	3	1	7%	x	5*	11
